Experiment [1] has as its system Human papillomavirus type 1a protein E7 (residues 44-93). The experiment in a line: HPV1a E7 fragment binders on microarrays, primary screen, biochemical, small-molecule microarray, residues 44-93, 635 nm fluorescence (AID 1108).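 Note: E7 fragment applied at 1 µg/mL in TBST for 1 h at 4 C; score combines spot fluorescence with its signal to noise ratio.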 The conditions noted are these: small-molecule microarray binding, fluorescence 635 nm; higher = more signal.
Experiment [2] is described as follows: modulators of HCV replicon luciferase signal, primary screen, HCV replication inhibitor project, Huh7 cells, luciferase reporter (AID 1109).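 Note: huh7 hepatoma cells harbouring a luciferase neomycin HCV replicon reporter; luciferase luminescence as measure of HCV replicon replication; test concentration not given here.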 The conditions noted are these: 48 h, higher = more signal. On the technique in general: In antiviral work, replicon cells carry a viral genome segment that copies itself.
Experiment [3] deals with Left-right determination factor 2 (Homo sapiens) (UniProt O00292). The experiment in a line: LEFTY2 binders on small-molecule microarrays, primary screen, biochemical, small-molecule microarray, 635 nm fluorescence scan (AID 1110). The conditions noted are these: LEFTY2 binding, higher = more signal.
Sequence of Left-right determination factor 2 (Homo sapiens) (O00292 whole entry, looked up): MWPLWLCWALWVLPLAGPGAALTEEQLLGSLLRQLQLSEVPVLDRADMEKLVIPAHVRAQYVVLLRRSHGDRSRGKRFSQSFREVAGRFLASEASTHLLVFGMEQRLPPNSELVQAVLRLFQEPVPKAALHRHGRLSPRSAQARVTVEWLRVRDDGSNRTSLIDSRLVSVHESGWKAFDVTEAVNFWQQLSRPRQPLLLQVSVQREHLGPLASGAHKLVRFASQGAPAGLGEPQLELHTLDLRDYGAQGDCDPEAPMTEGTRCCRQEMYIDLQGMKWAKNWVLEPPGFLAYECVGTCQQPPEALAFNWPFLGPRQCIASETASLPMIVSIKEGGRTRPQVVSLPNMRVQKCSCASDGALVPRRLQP
For experiment [4], the target named is Calmodulin-1 (Homo sapiens) (UniProt P0DP23). The experiment can be described thus: CALM1 binders on microarrays, EGTA buffer, profiling panel, biochemical, small-molecule microarray, Cy5-labelled CALM1 (AID 1111).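 Note: labelled calmodulin applied in Tris saline Tween buffer holding calcium plus EGTA and DTT.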 Conditions: Cy5-CALM1 binding fluorescence, higher = more signal.
Experiment [5] has the same target. The experiment can be described thus: calcium-bound CALM1 binders on microarrays, profiling panel, artefact control for SMM control-protein annotation, biochemical, small-molecule microarray, Cy5-labelled CALM1, plus calcium (AID 1112).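 Note: score merges spot fluorescence with signal to noise from triplicate slides.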 Conditions: Cy5-CALM1 binding fluorescence, higher = more signal.
Experiment [6] in a line: small-molecule microarray binders of probe aWnt5a, primary screen, biochemical, biotinylated probe, 635/667 nm fluorescence (AID 1113).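 Note: score merges 667 nm fluorescence intensity with signal-to-noise per printed feature.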 Conditions: higher = more signal.
The nature of experiment [7]: small-molecule microarray binders of probe aShh, primary screen, biochemical, biotinylated probe, 635/667 nm fluorescence (AID 1114).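 Note: probe is biotin-labelled aShh protein from a stem cell growth factor screen; measures binding of labelled protein to compounds printed on the slide; score merges feature fluorescence at 667 nm with signal-to-noise.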 Conditions: higher = more signal.
Experiment [8] in a line: small-molecule microarray binders of probe aNog, primary screen, biochemical, biotinylated probe, 635/667 nm fluorescence (AID 1115).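 Note: probe is biotinylated aNog protein used at 0.15 µg/mL for 1 h at 4 C; z-score combines 667 nm fluorescence of each spot with its signal to noise.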 Conditions: higher = more signal.
In experiment [9] the target is Torsin-1A-interacting protein 1 (Homo sapiens) (UniProt Q5JTV8). The experiment in a line: LAP1 binders from COS7 cell lysate, primary screen, small-molecule microarray, 635/667 nm fluorescence (AID 1116). The conditions noted are these: COS7-hLAP1 lysate binding, 635 nm fluorescence, higher = more signal.
Sequence of Torsin-1A-interacting protein 1 (Homo sapiens) (Q5JTV8 whole entry, looked up): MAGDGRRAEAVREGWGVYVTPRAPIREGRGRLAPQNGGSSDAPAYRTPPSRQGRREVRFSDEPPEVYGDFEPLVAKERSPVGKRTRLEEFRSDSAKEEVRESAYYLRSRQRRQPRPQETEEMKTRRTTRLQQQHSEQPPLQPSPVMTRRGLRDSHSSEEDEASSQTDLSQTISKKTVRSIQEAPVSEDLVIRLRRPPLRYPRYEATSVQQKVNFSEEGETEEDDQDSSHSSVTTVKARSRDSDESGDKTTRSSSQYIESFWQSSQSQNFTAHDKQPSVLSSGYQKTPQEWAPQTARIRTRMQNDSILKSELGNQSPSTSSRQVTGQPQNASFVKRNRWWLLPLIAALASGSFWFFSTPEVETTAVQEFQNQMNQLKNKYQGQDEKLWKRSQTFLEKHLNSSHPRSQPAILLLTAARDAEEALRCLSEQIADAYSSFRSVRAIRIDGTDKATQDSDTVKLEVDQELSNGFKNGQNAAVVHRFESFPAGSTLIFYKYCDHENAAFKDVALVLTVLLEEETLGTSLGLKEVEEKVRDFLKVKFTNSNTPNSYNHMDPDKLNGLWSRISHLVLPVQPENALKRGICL
The target in experiment [10] is Alpha-bungarotoxin (Bungarus multicinctus) (UniProt P60615). The experiment in a line: alpha-bungarotoxin binders on microarray, profiling panel, artefact control for SMM control protein annotation, biochemical, small-molecule microarray, Alexa647 label, 635/667 nm fluorescence (AID 1117). Conditions: alpha-BTX-A647 binding fluorescence, higher = more signal.
Sequence of Alpha-bungarotoxin (Bungarus multicinctus) (P60615 whole entry, looked up): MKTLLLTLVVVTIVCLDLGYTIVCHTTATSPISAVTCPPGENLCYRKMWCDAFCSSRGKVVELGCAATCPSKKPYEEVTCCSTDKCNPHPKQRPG

As to `CN(C)C(=O)[C@@]1(Cc2ccccc2)N=C(c2ccc(OCCCO)cc2)O[C@H]1c1ccccc1N=[N+]=[N-]`, the composite z-score in [1] was 1.42; in experiment [3] it was -0.0506; in experiment [4], 1.09; in experiment [5] it was 0.0779; in [6], 0.178; in experiment [7], -0.0146. Further, the results for the composite z-score in experiment [8], in experiment [9] and in experiment [10] were -0.482, 0.491 and 0.567, respectively. Moreover, the z-score in [2] was -2.79.

As to `O=C1C2C=CC(C(O)C3CCCCC3)N(Nc3ccc([N+](=O)[O-])cc3)C2C(=O)N1c1ccccc1` (stereo not given), the composite z-score in [1] is 1.37; in [3] it was -1.4; in experiment [4] it was 1.16; in experiment [5] it was 0.164; in experiment [6], -0.0944; in [7], -0.0035. Also, the composite z-score in [8] turned out to be 0.283; in [9] it was 0.721; in experiment [10] it was 1.96. The same molecule displayed a z-score in [2] of -0.057.

For `CC(C)c1ccc(NN2C(C(O)C(c3ccccc3)c3ccccc3)C=CC3C(=O)N(c4ccccc4)C(=O)C32)cc1` (stereo not given), the composite z-score was 1.42 in [1]; 0.219 in [3]; 1.27 in experiment [4]; -0.147 in [5]; 0.0279 in experiment [6]; 0.171 in [7]. Also, the composite z-score came to 1.46 in [8], 0.954 in experiment [9] and 1.74 in [10]. In addition, the z-score in experiment [2] was -0.276.

On to `COCCOC(=O)N1C(=O)[C@@]2(c3ccccc31)[C@H](c1ccccc1OCCO)N1[C@H](c3ccccc3)[C@H](c3ccccc3)OC(=O)[C@H]1[C@@H]2C(=O)Nc1nc2ccccc2s1`, for which the composite z-score in experiment [1] is 0.484; in experiment [3], 0.531; in [4], 1.24; in [5] it was 0.375; in [6], 0.0095; in experiment [7], -0.188. For the same molecule, the composite z-score in experiment [8] is 0.326; in experiment [9] it was 0.988; in [10], 1.74. In addition, the z-score in experiment [2] is -2.52.

Regarding `CCC(CC)C(O)C1C=CC2C(=O)N(C)C(=O)C2N1Nc1ccccc1` (stereo not given), the composite z-score in [1] was 0.948; in experiment [3], -0.054; in experiment [4], 1.44; in experiment [5], 0.463; in experiment [6], -0.0863; in experiment [7] it was 0.128. Besides, the composite z-score was 1.09 in experiment [8], 1.64 in experiment [9] and 1.04 in experiment [10]. In [2], this molecule displayed a z-score of 0.347.

With `COCCOC(=O)N1C(=O)[C@@]2(c3cc(C#CCCO)ccc31)[C@H](C(=O)Nc1nc3ccccc3s1)[C@H]1C(=O)O[C@H](c3ccccc3)[C@H](c3ccccc3)N1[C@@H]2c1ccc(OCCO)cc1`, the composite z-score in [1] is 1.32; in experiment [3], 0.774; in experiment [4] it was 1.08; in [5] it was -0.263; in [6] it was 0.115; in experiment [7], 0.0898. In addition, the composite z-score was -0.22 in experiment [8], 1.14 in [9] and 0.772 in experiment [10]. Besides, the z-score in experiment [2] was -1.81.

Consider `COc1ccc(C#Cc2ccc3c(c2)[C@]2(C(=O)N3)[C@H](c3ccccc3OCCO)N3[C@H](c4ccccc4)[C@H](c4ccccc4)OC(=O)[C@H]3[C@@H]2C(=O)O)cc1`, for which the composite z-score in [1] amounted to 1.42; in experiment [3], 0.186; in experiment [4], 1.22; in experiment [5], 1.05; in experiment [6], 0.0932; in [7], 0.0037. In addition, the composite z-score in experiment [8] was 1.52; in [9], 1.77; in experiment [10], 1.67. In addition, in experiment [2], the z-score is -2.87.

`CCOC(=O)C1=CCC(c2ccc(C)cc2)N(S(=O)(=O)c2ccc(C)cc2)C1` (stereo not given): the composite z-score was 1.12 in experiment [1]; 0.175 in experiment [3]; 0.367 in experiment [4]; 0.172 in experiment [5]; -0.0226 in experiment [6]; -0.0977 in experiment [7]. Besides, the composite z-score in experiment [8] was 0.542; in experiment [9] it was 0.81; in experiment [10] it was 1.15. Further, the z-score in [2] is -0.905.

Turning to `O=C1OCC=C[C@H]2OC34C=CCN(c5ccc6ccccc6c5)C(=O)[C@H]3N(CCCCCCO)C(=O)[C@@H]4[C@@H]12` (stereo not given in full), the composite z-score was -0.925 in experiment [1]; -1.06 in [3]; -0.327 in experiment [4]; 0.132 in [5]; -0.152 in [6]; 0.0121 in experiment [7]. For the same molecule, the values for the composite z-score in [8], in experiment [9] and in [10] were 0.509, 1.09 and -1.01, respectively. Besides, the z-score in experiment [2] was found to be 0.699.

For `C=C(CCCC)C(=O)CC[C@H](OC(C)=O)c1cccc(OCCO)c1`, the composite z-score was -0.252 in experiment [1]; -0.433 in experiment [3]; -0.687 in experiment [4]; -0.918 in [5]; -0.156 in experiment [6]; -0.0709 in experiment [7]. The figures for the composite z-score in [8], in [9] and in experiment [10] were -0.036, 1.31 and -0.653, respectively. This molecule also returned a z-score in experiment [2] of -1.78.

Turning to `C[N+](C)(C)CCCC[C@@H]1NC(=O)[C@@H]2C[C@H](C(=O)NCCCCCN)[C@H](c3cccc(OCCO)c3)N2C1=O`, the composite z-score in experiment [1] was 1.32; in [3], -0.202; in experiment [4], 1.7; in experiment [5] it was 1.12; in experiment [6], -0.289; in experiment [7] it was -0.256. Moreover, the results for the composite z-score in experiment [8], in [9] and in experiment [10] were 0.422, 0.987 and 0.932, respectively. This molecule returned a z-score in [2] of -0.0028.

Turning to `O=C1c2ccccc2[C@@]2(Cc3ccccc3N(CCN3CCOCC3)C2=O)[C@H](c2ccc(CO)cc2)N1Cc1ccccc1`, the composite z-score in experiment [1] is -0.22; in experiment [3], -0.976; in [4] it was -0.211; in experiment [5] it was -0.11; in experiment [6] it was -0.128; in [7], -0.0709. Moreover, the results for the composite z-score in [8], in experiment [9] and in experiment [10] were -0.5, 1.01 and 0.175, respectively. Moreover, in experiment [2], the z-score was -0.446.

In the case of `C=CC[C@@]1(C(=O)N(C)C)N=C(c2ccc(OCCCO)cc2)O[C@@H]1c1ccccc1N=[N+]=[N-]`, the composite z-score in experiment [1] was 0.608; in experiment [3], 0.232; in [4], 2.66; in [5], 1.03; in [6] it was 0.0597; in [7], 0.613. The composite z-score turned out to be 2.21 in experiment [8], 2.7 in experiment [9] and 2.95 in experiment [10]. In addition, in experiment [2], the z-score is -1.08.

Consider `C=CCOC(=O)[C@H]1[C@@H]2C(=O)O[C@@H](c3ccccc3)[C@@H](c3ccccc3)N2[C@@H](c2ccc(OCCOC(=O)[C@H]3C[C@H]4C(=O)N5CCC[C@H]5C(=O)N4[C@H]3c3ccc(O)cc3)cc2)[C@]12C(=O)Nc1ccccc12`, for which the composite z-score in [1] is 1.45; in experiment [3], 1.42; in experiment [4], 0.959; in [5], -0.0987; in experiment [6] it was 0.0354; in experiment [7], 0.147. Further, the composite z-score in experiment [8] is -0.21; in experiment [9], 1.5; in experiment [10] it was 0.588. The z-score in experiment [2] was -1.93.
